Screening results as filed in PubChem.
RT RNaseH block: blocks HIV-1 RNase H cleavage of RNA/DNA duplex. RT-RNase H RNA/DNA duplex cleavage, fluorescence. hit rate 1.9% among 65,000. inhibition, % at 10 µM; in the data active means inhibition above about 50%
RmlC RmlD mix: mixture blocks RmlC and RmlD coupled enzyme activity. RmlC/RmlD coupled enzyme inhibition, 384-well mixture HTS. inhibition, % at 5.5 µM. hit rate 0.39% among 110,000; in the data active means inhibition above about 30%, passing the limit was not always enough
RmlCD fluor art: RmlC/RmlD fluorescence artifact, counter-screen; hit rate 96% among 360; calls only; shares compounds with RmlC RmlD mix; RmlC/RmlD assay fluorescence artifact counter-screen; call rule not given here;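 further: compound alone with no enzyme and no substrates present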
* marks the source's active call; other numbers are inactive results; i = inactive; / = not tested or not shown; + = active, no number. The full list was thinned out, with hits kept by preference.

SMILES	RT RNaseH block	RmlC RmlD mix	RmlCD fluor art
CSc1ccc(-c2c(C#N)c(N)nc3c2CCCC3)cc1	3.3	33.4*	+
Fc1ccc(-c2nnc3sc(C4COc5ccccc5O4)nn23)cc1 (configuration not stated)	-15.3	-27.8	/
CCOC(=O)c1ccc(-c2ccc(CO)o2)cc1	/	62.4*	+
Cc1cc(C)c(S(=O)(=O)ON2C(=O)c3ccccc3C2=O)cc1C	/	146.4*	+
O=S(=O)(c1cccc(-c2cn3cccnc3n2)c1)N1CCOCC1	22.2	67.0*	+
COc1cccc(-c2cc(C(=O)Nc3ccccc3SC)no2)c1	9.5	-10.9	/
O=C(COc1ccc(Cl)cc1)Nc1nc(-c2ccc(S(=O)(=O)N3CCOCC3)cc2)cs1	/	-5.5	/
COc1ccc(CCNC(=O)C2CCCN2C(=O)Nc2cccc(C(C)=O)c2)cc1OC (configuration not stated)	-1.9	7.2	/
Cc1cccn2c(=O)c3cc(C(=O)N4CCc5ccccc54)n(C)c3nc12	-20.6	/	/
O=C(O)c1ccccc1C(=O)NNc1ccc(F)cc1	/	9.3	/
CC(C)Cn1c(N)c(C(=O)COC(=O)c2cc(-c3ccccc3)nc3ccccc23)c(=O)n(C)c1=O	/	-1.8	/
Cc1c(O)c(CN2CCCCC2)cc2c3c(c(=O)oc12)CCC3	4.2	91.2*	+
CCc1cc(=O)oc2cc(C)c(CN3CCCC(C)C3)c(O)c12 (configuration not stated)	19.4	5.7	/
CN(C(=O)c1cccc(C#N)c1)c1nnc(-c2ccccn2)s1	-15.5	36.5*	+
CCOC(=O)CC(=O)CSc1nc(-c2cccnc2)cc(C)c1C#N	-14.4	1.6	/
O=C(c1ccc(F)cc1)n1c(NCc2ccccc2)n[nH]c1=S	/	/	i
CCC1OC23CCCCC2C(C#N)(C(=N)O3)C1(C#N)C#N (configuration not stated)	/	-4.2	/
COc1ccc(C(=O)NC2(C(F)(F)F)C(=O)Nc3c2c(=O)[nH]c(=O)n3CCc2ccc(OC)c(OC)c2)cc1 (configuration not stated)	/	-172.4	/
CCOc1ccc(-c2cc(C(=O)O)c3ccccc3n2)cc1	/	31.5*	+
COc1cc(-c2nnc3sc(Cc4ccccc4)nn23)cc(OC)c1OC	10.0	4.4	/
CCOC(=O)c1c(NC(=O)c2ccc(Cl)s2)sc(C)c1C	20.3	-107.2	/
CC1=CC(c2ccccc2)n2nc(NS(=O)(=O)c3ccc(C)cc3)nc2N1 (configuration not stated)	-5.8	53.6*	+
Clc1ccc(-c2cn3cccnc3n2)cc1Cl	/	8.9	/
CCN1C(=C2C(=O)c3ccccc3C2=O)C=Cc2ccccc21	-9.8	15.4	/
Cc1ccc(C23CC4CC(CC(C(=O)N5CCOCC5)(C4)C2)C3)cc1	/	-8.2	/
SMILES	RT RNaseH block	RmlC RmlD mix	RmlCD fluor art
CCN(CCO)c1nc(SC)nc2c1sc1nc(-c3ccco3)c3c(c12)CCC3	/	6.1	/
CCOC(=O)CNc1c(-c2ccc(F)cc2)nc2cnccn12	3.0	50.4*	+
CNC(=O)COC(=O)c1cc2c(C)nn(-c3ccc(F)cc3)c2s1	/	16.1	/
CCOC(=O)C1Nc2c(F)cc(C)cc2C2C=CCC12 (configuration not stated)	/	5.5	/
COc1ccc2[nH]c(=O)c(CN(Cc3nnnn3Cc3ccco3)C3CCCCC3)cc2c1	32.8	30.9	/
CCc1nnc(NC(=O)NCN2C(=O)C3C4C=CC(C4)C3C2=O)s1 (configuration not stated)	-3.1	-11.8	/
Cc1cc(S(=O)(=O)N2CCN(c3ccc(F)cc3)CC2)c(C)s1	-0.4	4.7	/
